# Shown is part of a subset that was picked to be rich in the strongest signals.
# B1: AT3G44510(29) (Arabidopsis thaliana), F4J341 (protein)
# chain: MEEHLQGRIKLHDGRYLAYKERGVPKDDAKFTIVLVHGFGSSKDMNFNVSQELVNEIGIYFVLYDRAGYGESDPNPKRSLKSEAYDVQELADGLEIGSRFYLIGISMGSYTVWSCLKHIPQRLAGVAMVAPVVNFRWPSIPKSLMPKDYRREVAKWSVWIANYFPGLLQWLVTQNMFSTTSMLEKNPVYFNDQDIEVLKHIKGFPMLTKEKLRERGVFGTLRSDFLVAFGDWDFDPADLPDPSLSGPEKGSSSVHIWQGYEDKVMPFQLQRCLCRKLPWIRYHEVPKGGHLIVHYDGICDAILKSLLLGEDLPMYKPKAVITEPA
# Assays:
# Experiment in all cases: glycan array binding signal (z-score within array); higher = stronger binding
# Settings in all cases: glycan notation: IUPAC condensed, linker removed
# Fuc(a1-2)Gal(b1-3)GlcNAc = molecular target: Fuc(a1-2)Gal(b1-3)GlcNAc
# How it was run: (§1)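 Glycan array data were curated from 3228 arrays in the Consortium for Functional Glycomics database and kept only where the protein sequence was available. Glycan names were converted to IUPAC-condensed notation, and columns mapping to the same glycan were averaged. The binding signal is a within-array Z-score, averaged across arrays of the same protein sequence at different concentrations or buffers and across linkers. Negative Z-scores can be read as non-binding.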
# [1] = molecular target: Fuc(a1-2)Gal(b1-3)[Fuc(a1-4)]GlcNAc(b1-3)[Gal(b1-4)GlcNAc(b1-6)]Gal(b1-4)Glc
# How it was run: as §1
# [2] = molecular target: Fuc(a1-2)Gal(b1-4)GlcNAc(b1-6)GalNAc
# How it was run: as §1
# [3] = molecular target: Fuc(a1-2)Gal(b1-4)[Fuc(a1-3)]GlcNAc
# How it was run: as §1
# [4] = molecular target: Fuc(a1-2)Gal(b1-4)[Fuc(a1-3)]GlcNAc(b1-2)Man(a1-3)[Fuc(a1-2)Gal(b1-4)[Fuc(a1-3)]GlcNAc(b1-2)Man(a1-6)]Man(b1-4)GlcNAc(b1-4)[Fuc(a1-6)]GlcNAc
# How it was run: as §1
# [5] = molecular target: Fuc(a1-2)Gal(b1-4)[Fuc(a1-3)]GlcNAc(b1-3)Gal(b1-4)[Fuc(a1-3)]GlcNAc
# How it was run: as §1
# [6] = molecular target: Fuc(a1-2)Gal3S(b1-4)GlcNAc
# How it was run: as §1
# Fuc(a1-2)[Gal(a1-3)]Gal = molecular target: Fuc(a1-2)[Gal(a1-3)]Gal
# How it was run: as §1
# [7] = molecular target: Fuc(a1-2)[Gal(a1-3)]Gal(b1-4)GlcNAc(b1-2)Man(a1-3)[Fuc(a1-2)[Gal(a1-3)]Gal(b1-4)GlcNAc(b1-2)Man(a1-6)]Man(b1-4)GlcNAc(b1-4)[Fuc(a1-6)]GlcNAc
# How it was run: as §1
# [8] = molecular target: Fuc(a1-2)[GalNAc(a1-3)]Gal(b1-3)GalNAc(b1-3)Gal(a1-4)Gal(b1-4)Glc
# How it was run: as §1
# [9] = molecular target: Fuc(a1-2)[GalNAc(a1-3)]Gal(b1-3)GlcNAc(b1-2)Man(a1-3)[Fuc(a1-2)[GalNAc(a1-3)]Gal(b1-3)GlcNAc(b1-2)Man(a1-6)]Man(b1-4)GlcNAc(b1-4)[Fuc(a1-6)]GlcNAc
# How it was run: as §1
# [10] = molecular target: Fuc(a1-2)[GalNAc(a1-3)]Gal(b1-4)[Fuc(a1-3)]GlcNAc
# How it was run: as §1
# [11] = molecular target: Fuc(a1-2)[GalNAc(a1-3)]Gal(b1-4)[Fuc(a1-3)]GlcNAc(b1-3)GalNAc
# How it was run: as §1
# [12] = molecular target: Fuc(a1-3)[GalNAc(b1-4)]GlcNAc6S
# How it was run: as §1
# Gal(a1-3)Gal(b1-4)Glc = molecular target: Gal(a1-3)Gal(b1-4)Glc
# How it was run: as §1
# Gal(a1-3)GalNAc = molecular target: Gal(a1-3)GalNAc
# How it was run: as §1
# [13] = molecular target: Gal(a1-3)[Gal(a1-4)]Gal(b1-4)GlcNAc
# How it was run: as §1
# Gal(a1-4)Gal(b1-4)Glc = molecular target: Gal(a1-4)Gal(b1-4)Glc
# How it was run: as §1
# [14] = molecular target: Gal(a1-4)Gal(b1-4)GlcNAc(b1-3)Gal(b1-4)Glc
# How it was run: as §1
# Gal(b1-3)GlcNAc = molecular target: Gal(b1-3)GlcNAc
# How it was run: as §1
# [15] = molecular target: Gal(b1-3)[Fuc(a1-4)]GlcNAc(b1-3)Gal(b1-3)[Fuc(a1-4)]GlcNAc
# How it was run: as §1
# [16] = molecular target: Gal(b1-4)GlcNAc(a1-6)Gal(b1-4)GlcNAc
# How it was run: as §1
# [17] = molecular target: Gal(b1-4)GlcNAc(b1-2)Man(a1-3)[Gal(b1-4)GlcNAc(b1-2)Man(a1-6)]Man(b1-4)GlcNAc(b1-4)GlcNAc
# How it was run: as §1
# [18] = molecular target: Gal(b1-4)GlcNAc(b1-2)[Gal(b1-4)GlcNAc(b1-6)]Man(a1-6)[GlcNAc(b1-4)][Gal(b1-4)GlcNAc(b1-2)[Gal(b1-4)GlcNAc(b1-4)]Man(a1-3)]Man(b1-4)GlcNAc(b1-4)[Fuc(a1-6)]GlcNAc
# How it was run: as §1
# [19] = molecular target: Gal(b1-4)GlcNAc(b1-3)Gal(b1-3)GlcNAc
# How it was run: as §1
# [20] = molecular target: Gal(b1-4)GlcNAc(b1-3)Gal(b1-4)GlcNAc(b1-2)[Gal(b1-4)GlcNAc(b1-3)Gal(b1-4)GlcNAc(b1-6)]Man(a1-6)[Gal(b1-4)GlcNAc(b1-3)Gal(b1-4)GlcNAc(b1-2)Man(a1-3)]Man(b1-4)GlcNAc(b1-4)[Fuc(a1-6)]GlcNAc
# How it was run: as §1
# Gal6S(b1-4)Glc = molecular target: Gal6S(b1-4)Glc
# How it was run: as §1
# [21] = molecular target: GalNAc(a1-3)GalNAc(b1-3)Gal(a1-4)Gal(b1-4)Glc
# How it was run: as §1
# [22] = molecular target: GalNAc(b1-3)Gal(a1-4)Gal(b1-4)GlcNAc
# How it was run: as §1
# [23] = molecular target: GalNAc(b1-3)Gal(a1-6)Gal(b1-4)Glc
# How it was run: as §1
# GalNAc(b1-3)GlcNAc = molecular target: GalNAc(b1-3)GlcNAc
# How it was run: as §1
# GalNAc(b1-4)GlcNAc = molecular target: GalNAc(b1-4)GlcNAc
# How it was run: as §1
# GalNAc4S6S(b1-4)GlcNAc = molecular target: GalNAc4S6S(b1-4)GlcNAc
# How it was run: as §1
# GlcA(b1-3)Gal = molecular target: GlcA(b1-3)Gal
# How it was run: as §1
# GlcA(b1-6)Gal = molecular target: GlcA(b1-6)Gal
# How it was run: as §1
# [24] = molecular target: GlcNAc(a1-4)Gal(b1-4)GlcNAc(b1-3)Gal(b1-4)Glc
# How it was run: as §1
# [25] = molecular target: GlcNAc(a1-4)Gal(b1-4)GlcNAc(b1-3)Gal(b1-4)[Fuc(a1-3)]GlcNAc(b1-3)Gal(b1-4)[Fuc(a1-3)]GlcNAc
# How it was run: as §1
# [26] = molecular target: GlcNAc(b1-3)Gal(b1-4)GlcNAc
# How it was run: as §1
# [27] = molecular target: GlcNAc(b1-3)Gal(b1-4)GlcNAc(b1-2)[GlcNAc(b1-3)Gal(b1-4)GlcNAc(b1-6)]Man(a1-6)[GlcNAc(b1-3)Gal(b1-4)GlcNAc(b1-2)Man(a1-3)]Man(b1-4)GlcNAc(b1-4)GlcNAc
# How it was run: as §1
# [28] = molecular target: Man(a1-2)Man(a1-6)[Man(a1-3)]Man(a1-6)[Man(a1-2)Man(a1-2)Man(a1-3)]Man
# How it was run: as §1
# [29] = molecular target: Neu5Ac(a2-3)Gal(b1-3)GlcNAc(b1-3)Gal(b1-3)GlcNAc
# How it was run: as §1
# [30] = molecular target: Neu5Ac(a2-3)Gal(b1-3)[Fuc(a1-4)]GlcNAc
# How it was run: as §1
# [31] = molecular target: Neu5Ac(a2-3)Gal(b1-4)GlcNAc(b1-2)Man(a1-3)[Neu5Ac(a2-6)Gal(b1-4)GlcNAc(b1-2)Man(a1-6)]Man(b1-4)GlcNAc(b1-4)GlcNAc
# How it was run: as §1
# [32] = molecular target: Neu5Ac(a2-3)Gal(b1-4)GlcNAc(b1-3)Gal(b1-4)GlcNAc(b1-6)[Gal(b1-3)]GalNAc
# How it was run: as §1
# [33] = molecular target: Neu5Ac(a2-3)Gal(b1-4)[Fuc(a1-3)]GlcNAc(b1-3)Gal
# How it was run: as §1
# [34] = molecular target: Neu5Ac(a2-3)Gal(b1-4)[Fuc(a1-3)]GlcNAc6S
# How it was run: as §1
# [35] = molecular target: Neu5Ac(a2-6)Gal(b1-4)GlcNAc(b1-2)[Neu5Ac(a2-6)Gal(b1-4)GlcNAc(b1-4)]Man(a1-3)[GlcNAc(b1-4)][Neu5Ac(a2-6)Gal(b1-4)GlcNAc(b1-2)[Neu5Ac(a2-6)Gal(b1-4)GlcNAc(b1-6)]Man(a1-6)]Man(b1-4)GlcNAc(b1-4)GlcNAc
# How it was run: as §1
# [36] = molecular target: Neu5Ac(a2-6)Gal(b1-4)GlcNAc(b1-3)Gal(b1-4)GlcNAc(b1-3)Gal(b1-4)GlcNAc(b1-2)Man(a1-3)[Neu5Ac(a2-6)Gal(b1-4)GlcNAc(b1-3)Gal(b1-4)GlcNAc(b1-3)Gal(b1-4)GlcNAc(b1-2)Man(a1-6)]GalNAc
# How it was run: as §1
# [37] = molecular target: Neu5Gc(a2-8)Neu5Gc(a2-3)Gal(b1-4)GlcNAc(b1-3)Gal(b1-4)GlcNAc
# How it was run: as §1
binder,measurement,setting,value
B1,glycan array binding signal (z-score),Fuc(a1-2)Gal(b1-3)GlcNAc,0.123
same,glycan array binding signal (z-score),[1],0.203
same,glycan array binding signal (z-score),[2],-0.731
same,glycan array binding signal (z-score),[3],-0.381
same,glycan array binding signal (z-score),[4],-0.458
same,glycan array binding signal (z-score),[5],-0.951
same,glycan array binding signal (z-score),[6],3.33
same,glycan array binding signal (z-score),Fuc(a1-2)[Gal(a1-3)]Gal,2.08
same,glycan array binding signal (z-score),[7],-0.079
same,glycan array binding signal (z-score),[8],-0.123
same,glycan array binding signal (z-score),[9],-0.313
same,glycan array binding signal (z-score),[10],-0.818
same,glycan array binding signal (z-score),[11],6.03
same,glycan array binding signal (z-score),[12],-0.561
same,glycan array binding signal (z-score),Gal(a1-3)Gal(b1-4)Glc,-0.538
same,glycan array binding signal (z-score),Gal(a1-3)GalNAc,2.52
same,glycan array binding signal (z-score),[13],7.13
same,glycan array binding signal (z-score),Gal(a1-4)Gal(b1-4)Glc,3.6
same,glycan array binding signal (z-score),[14],-0.481
same,glycan array binding signal (z-score),Gal(b1-3)GlcNAc,-0.484
same,glycan array binding signal (z-score),[15],-0.685
same,glycan array binding signal (z-score),[16],-0.378
same,glycan array binding signal (z-score),[17],-0.419
same,glycan array binding signal (z-score),[18],-0.121
same,glycan array binding signal (z-score),[19],-0.443
same,glycan array binding signal (z-score),[20],-0.519
same,glycan array binding signal (z-score),Gal6S(b1-4)Glc,-0.234
same,glycan array binding signal (z-score),[21],-0.476
same,glycan array binding signal (z-score),[22],3.41
same,glycan array binding signal (z-score),[23],-0.353
same,glycan array binding signal (z-score),GalNAc(b1-3)GlcNAc,-0.421
same,glycan array binding signal (z-score),GalNAc(b1-4)GlcNAc,9.27
same,glycan array binding signal (z-score),GalNAc4S6S(b1-4)GlcNAc,-0.488
same,glycan array binding signal (z-score),GlcA(b1-3)Gal,1.18
same,glycan array binding signal (z-score),GlcA(b1-6)Gal,0.079
same,glycan array binding signal (z-score),[24],0.232
same,glycan array binding signal (z-score),[25],1.31
same,glycan array binding signal (z-score),[26],0.6
same,glycan array binding signal (z-score),[27],2.5
same,glycan array binding signal (z-score),[28],-0.613
same,glycan array binding signal (z-score),[29],-0.556
same,glycan array binding signal (z-score),[30],-0.723
same,glycan array binding signal (z-score),[31],2.04
same,glycan array binding signal (z-score),[32],-0.343
same,glycan array binding signal (z-score),[33],-0.706
same,glycan array binding signal (z-score),[34],0.419
same,glycan array binding signal (z-score),[35],-0.785
same,glycan array binding signal (z-score),[36],2.59
same,glycan array binding signal (z-score),[37],0.206

# — the supplement of paper PMC8728848
